Screens: PubChem, several laboratories
An excerpt weighted towards active compounds, which were near 7% of everything screened.
ADAM10 inh = human ADAM10 inhibitors, primary screen, biochemical, QFRET, HTS; Disintegrin and metalloproteinase domain-containing protein 10 (Homo sapiens), O14672; recombinant ADAM10, EDANS/DABCYL FRET peptide cleavage, 3 h; inhibition, % at 7 µM; 370,000 compounds, 0.62% hits; AID 720582, 2013;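 active means inhibition above a per-campaign cutoff equal to the mean of compounds falling between control-based bounds plus 3 SD, cut at about 20% in these data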;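 further: 0% = DMSO wells while the 100% control is not disclosed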
rCAG binder = binders of r(CAG) RNA repeats, primary screen, biochemical, fluorescence; r(CAG) RNA repeat, TO-PRO-1 dye displacement fluorescence; inhibition, % at 3 µM; 370,000 compounds, 1.3% hits;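 active means inhibition above the plate cutoff, the mean of all test compounds on that plate plus 3 SD, cut at about 35% in these data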;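 further: 0% = DMSO alone and 100% = 100 µM mitoxantrone as full dye displacement; higher means more dye released from RNA so lower well fluorescence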
NR3A LBD binder = binders of NR3A ligand-binding domain, primary screen, biophysical, differential scanning fluorimetry, uHTS; NR3A LBD differential scanning fluorimetry, Tm shift; 0% = protein alone, 100% = glycine-bound protein; AID 1259313, 2017; Tm shift relative to glycine control, % at 25 µM; 340,000 compounds, 2.5% hits; Glutamate receptor ionotropic, NMDA 3A (GRIN3A) ligand-binding domain;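 active means melting temperature shift of at least 10% of the positive control shift, at one fixed dose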
proKLK7 act = proKLK7 zymogen activators, primary screen, biochemical, fluorescence intensity | activation, % at 7 µM | AID 652039, 2013 | purified proKLK7, EDANS-DABCYL substrate fluorescence; 100% is mature enzyme control, 0% vehicle | Kallikrein-7 (Homo sapiens), P49862 | 370,000 compounds, 0.9% hits;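 active means activation above the mean of all tested compounds plus 3 SD, computed per campaign excluding outliers beyond control limits, cut at about 13% in these data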
AHR activator = AHR activators, primary screen, cell-based, luminescence, luciferase reporter, human; Aryl hydrocarbon receptor (Homo sapiens), P35869; AHR-responsive luciferase reporter cells; activation, % at 5 µM; 320,000 compounds, 2.5% hits; in the data active means activation above about 47%;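 further: 0% = vehicle wells and 100% = reference agonist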
Target sequence (P35869 whole entry, looked up): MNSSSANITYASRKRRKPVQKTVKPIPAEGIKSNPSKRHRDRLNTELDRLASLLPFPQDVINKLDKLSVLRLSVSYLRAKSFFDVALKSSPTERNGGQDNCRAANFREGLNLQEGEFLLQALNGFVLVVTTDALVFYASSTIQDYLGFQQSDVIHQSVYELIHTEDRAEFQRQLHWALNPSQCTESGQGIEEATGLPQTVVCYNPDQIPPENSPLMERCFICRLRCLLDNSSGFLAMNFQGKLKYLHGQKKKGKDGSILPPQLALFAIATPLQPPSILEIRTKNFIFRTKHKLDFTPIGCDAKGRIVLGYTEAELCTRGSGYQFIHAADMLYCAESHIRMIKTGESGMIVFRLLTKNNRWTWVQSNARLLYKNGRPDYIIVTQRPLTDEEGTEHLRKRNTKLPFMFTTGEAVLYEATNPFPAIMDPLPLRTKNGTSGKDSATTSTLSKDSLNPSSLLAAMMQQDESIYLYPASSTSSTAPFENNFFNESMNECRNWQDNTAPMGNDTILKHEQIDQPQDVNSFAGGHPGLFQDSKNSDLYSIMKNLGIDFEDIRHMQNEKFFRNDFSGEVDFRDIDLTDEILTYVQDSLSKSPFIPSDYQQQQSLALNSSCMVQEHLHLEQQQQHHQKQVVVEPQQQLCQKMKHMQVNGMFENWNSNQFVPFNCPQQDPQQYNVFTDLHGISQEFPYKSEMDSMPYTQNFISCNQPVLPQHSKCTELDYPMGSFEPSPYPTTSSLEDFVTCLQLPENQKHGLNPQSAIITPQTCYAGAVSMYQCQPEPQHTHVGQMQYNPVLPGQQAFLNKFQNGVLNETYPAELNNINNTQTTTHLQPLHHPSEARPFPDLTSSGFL
ADAM17 inh = ADAM17 inhibitors, primary screen, biochemical, QFRET. Disintegrin and metalloproteinase domain-containing protein 17 (Homo sapiens), P78536. recombinant ADAM17, EDANS/DABCYL FRET peptide cleavage. 370,000 compounds, 0.83% hits. AID 720648, 2013. inhibition, % at 6.95 µM;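 active means inhibition above the mean of compounds lying between control limits plus 3 SD, set per campaign, cut at about 8.5% in these data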;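 further: 0% = DMSO-only wells as the low control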
proKLK7 act conf = proKLK7 zymogen activators, confirmation, biochemical, fluorescence intensity, triplicate; activation, % at 7 µM; shares compounds with proKLK7 act; 3,200 compounds, 68% hits; purified proKLK7, EDANS-DABCYL substrate fluorescence; scaled: vehicle 0, mature enzyme 100;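 active means activation, as change over the incubation, above the mean of all tested compounds plus 3 SD, cut at about 13% in these data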
EDANS-DABCYL int = EDANS-DABCYL substrate optical interference, artefact control for kallikrein-7 zymogen activator project, biochemical, fluorescence intensity, high throughput; shares compounds with proKLK7 act; no enzyme, 4 h; solvent 0%, active enzyme control 100%; activation, % at 7 µM; 3,200 compounds, 80% hits; AID 686952, 2013;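 active means activation above the all-compound mean plus 3 SD, ignoring values outside control-based bounds, cut at about 4.8% in these data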;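 further: value is the 4 h activation minus the activation read at time zero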
* = called active by the depositor; i = inactive; . = no result given.

SMILES	ADAM10 inh	rCAG binder	NR3A LBD binder	proKLK7 act	AHR activator	ADAM17 inh	proKLK7 act conf	EDANS-DABCYL int
N#Cc1nc(-c2ccccc2)oc1NCCN1CCCCC1	i	-6	2	40*	10	-169	8	10*
Cc1nn2c(c1-c1ccccc1)NC1=C(C(=O)CCC1)C2c1ccccc1 (stereo not given)	i	2	0	30*	-3	-495	63*	74*
Cc1cc(=O)c2c(N(C)C)cccc2[nH]1	i	5	.	82*	.	i	57*	69*
CC(=O)Nc1ccc(NC(=O)c2ccc([N+](=O)[O-])cc2Cl)cc1	-4	1	1	0	-6	-3	.	.
CCn1c(COc2ccc(C)cc2)nnc1SCC(=O)Nc1ccccc1-c1ccccc1	14	4	.	0	.	7	.	.
CCCNc1nc2nc3ccccn3c(=O)c2cc1C(=O)NCCN1CCOCC1	i	2	-4	26*	1	-377	21*	20*
COc1ccc(C2CC(=O)C(c3ccc(Cl)c(Cl)c3)=CN2Cc2ccccc2)cc1 (stereo not given)	-3	7	.	-1	.	0	.	.
Oc1ccc(Cl)cc1N=Cc1sc2ccccc2c1Cl	-6	-3	0	-1	13	1	.	.
c1ccn2c(c1)nc1c2nc2ccccn21	i	-1	0	81*	4	i	70*	73*
CC1(C)Cc2ccccc2-c2nc(NCCCO)[nH]c(=O)c21	i	-2	-1	39*	1	i	-1	-8
CC(=O)Nc1c2c3c(cccc3n(C)c1=O)C(=O)c1ccccc1-2	-63	4	-1	23*	8	-21	23*	21*
Cc1ccc(NC(=O)OC2CC3CC2[C@H]2CCCCN2C3)cc1 (stereo not given in full)	-4	3	.	0	.	-4	.	.
O=C(O)c1ccccc1-c1cc2ccccc2[nH]1	-2	3	2	0	-1	-1	.	.
COC(=O)c1cc2c(c3c4cc(C)ccc4n(S(=O)(=O)c4ccc(C)cc4)c13)C(=O)N(Cc1ccc(C(F)(F)F)cc1)C2	1	17	.	0	.	2	.	.
COc1ccc(CNC(=O)O[C@H]2CC[C@@]34CCCN3C(=O)CCC[C@H]4[C@H]2C)cc1OC	-6	.	.	.	.	-5	.	.
CN(C)CCCNc1oc(-c2cccc(Cl)c2)nc1C#N	i	3	-1	51*	4	-253	17*	26*
Cc1ccc(N2NC(=O)/C(=C/c3ccc(-c4ccc(Cl)c(C(=O)O)c4)o3)C2=O)cc1C	-22	8	-2	1	1	1	.	.
C=CCCC(=O)N1C[C@@H](CO)[C@@H](NC)C[C@H]1c1ccccc1Br	0	0	.	-1	.	-4	.	.
CC1=CC2C3C(=O)N(c4ccccc4)C(=O)C3C1C(=O)C2(O)C(C)C (stereo not given)	-12	1	.	0	.	-3	.	.
Oc1ccc2ccccc2c1C=Nc1ccccc1-c1nc2ccccc2[nH]1	i	9	-4	38*	65*	i	-43	-39
CC(=O)Oc1ccc2cc(-c3cccnc3)c(=O)oc2c1	i	1	0	266*	.	i	72*	72*
O=C([C@@H]1C[C@H]1c1ccccc1)N1CC[C@H]2[C@H](CCCN2Cc2cc(F)cc(F)c2)C1	-3	3	.	0	.	-1	.	.
COc1cccc(-c2cnc3cccnn23)c1	i	3	.	46*	.	-351	39*	45*
Cc1cccn2c(=O)c3cc(C(=O)NCC4CCCO4)c(=N)n(C4CCCC4)c3nc12 (stereo not given)	i	3	1	81*	8	i	-45	-56
Cn1c(/N=C/c2cccs2)nc2ccccc21	-2	1	0	0	10	-4	.	.
SMILES	ADAM10 inh	rCAG binder	NR3A LBD binder	proKLK7 act	AHR activator	ADAM17 inh	proKLK7 act conf	EDANS-DABCYL int
CC1CCCN(CCCNC(=O)c2coc3nc4ccccc4nc23)C1 (stereo not given)	i	3	0	30*	33	-460	50*	76*
Cc1cccn2c(=O)c3cc(C(=O)NCCN4CCOCC4)c(=N)n(CCCN4CCOCC4)c3nc12	i	-7	0	25*	0	-494	4	8.1*
CCC(N=c1cc(-c2ccc(OC)c(OC)c2)oc2ccc(C)cc12)C(=O)O (stereo not given)	i	-6	-1	19*	7	-163	29*	26*
Cc1nsc(Nc2ccc([N+](=O)[O-])cc2)c1C#N	1	0	-3	0	-1	0	.	.
CCOP(=O)(OCC)C(NC(=O)Nc1ccc(Cl)cc1)c1ccccc1 (stereo not given)	4	0	2	0	5	3	.	.
O=c1[nH]c(C2CCN(S(=O)(=O)c3ccc(S(=O)(=O)NC4CC4)cc3)CC2)nc2c1nnn2Cc1ccccc1	11	13	4	0	0	2	.	.
COCCn1c(C)cc(/C=C(\C#N)C(=O)OCC(=O)Nc2ccc(S(N)(=O)=O)cc2)c1C	-19	17	-1	14*	.	-2	1	0
NC(=O)c1ccccc1N=Cc1ccccn1	i	-3	1	3	4	-125	.	.
C=CCNC(=S)NNC(=O)c1cccn(Cc2ccc(Cl)cc2Cl)c1=O	-351	3	-2	22*	1	-50	30*	28*
COc1ccc(C)cc1S(=O)(=O)NCCN1CCOCC1	-10	0	0	0	1	-5	.	.
